Screening data from PubChem BioAssay.
The sample as a whole holds a higher share of hits than the screen did.
Cycloheximide cs – counter-screen for Shiga toxin inhibitors: cycloheximide protein synthesis inhibition. cell reporter, cycloheximide protein synthesis inhibition counterscreen. max response, %. actives 12% (n = 300,000). AID 2314; in the data active means max response mostly above about 13%, no sharp cut-off; inactive means mostly below about 14%; further: read at 38.3 µM for the half of the compounds with a filed dose; 0% is about no effect
AmpC detergent – AmpC beta-lactamase inhibition with detergent present. P00811. AmpC hydrolysis of nitrocefin, absorbance 480 nm, 0.01% Triton. Potency, µM (top dose mostly 114 µM), without a hit: top-dose activity change, negative = inhibition, hits mostly inhibitors. actives 0.041% (n = 370,000). AID 485294;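 further: potency means the concentration at half of the fitted maximal effect; 0% = no-compound wells and -100% = no-enzyme wells; nearly all actives have a fitted effect of over 25% in size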
Target sequence (P00811 whole entry, looked up): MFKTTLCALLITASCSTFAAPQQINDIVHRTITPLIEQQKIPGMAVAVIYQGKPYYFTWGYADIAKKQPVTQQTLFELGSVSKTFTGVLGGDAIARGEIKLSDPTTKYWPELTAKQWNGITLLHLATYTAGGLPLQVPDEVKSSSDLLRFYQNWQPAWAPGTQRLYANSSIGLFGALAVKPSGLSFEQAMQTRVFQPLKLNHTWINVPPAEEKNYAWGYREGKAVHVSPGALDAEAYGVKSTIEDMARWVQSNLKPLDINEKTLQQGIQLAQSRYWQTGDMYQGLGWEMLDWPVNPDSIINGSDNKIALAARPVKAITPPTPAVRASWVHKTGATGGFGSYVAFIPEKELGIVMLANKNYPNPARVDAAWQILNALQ
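20 mM phosphate pH 7.0 + 0.01% (detergent screen) or 0.0001% Triton X-100; 5.3 nM AmpC reagent; cpd preinc 15 min RT; nitrocefin (800 uM stock) to start; A480 q20 s × 4 min; Activity was normalised to no-enzyme and no-compound control wells.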
NS1 function inh – influenza NS1 inhibition; Potency, µM (doses to about 46.1 µM), for the others: at the highest dose activity, positive = more growth; actives 0.4% (n = 270,000); AID 2326; calls by dose curve; further: potency means the concentration at half of the fitted maximal effect; actives are rising curves; nearly all actives have a fitted effect of over 50% in size
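Read-out: OD600 growth recovery of NS1-expressing budding yeast. Cells grown overnight at 30C in -URA glucose medium, washed, resuspended and diluted 1:100 in 2% galactose assay medium, pH 6.0. Same strain lacking NS1 served as positive control.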
Shiga inhibitor – inhibitors of Shiga toxin in Vero cells; Vero cells, Shiga toxin protein synthesis inhibition reporter; inhibition, % at 38.7 µM; actives 9.2% (n = 290,000); AID 2315; in the data active means inhibition mostly above about 28%, no sharp cut-off; inactive means mostly below about 43%; further: 0% is about no effect
AmpC no deterg – inhibitors of E. coli AmpC beta-lactamase without detergent. P00811. AmpC nitrocefin hydrolysis, absorbance 480 nm, 0.0001% Triton. Potency, µM (series often up to 57.1 µM), for the others: top-dose activity change, negative = inhibition, most hits filed as inhibitors. actives 0.52% (n = 330,000);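 further: potency means the concentration at half of the fitted maximal effect; plate controls were no compound for no effect and no enzyme for full effect; nearly all actives have a fitted effect of over 20% in size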
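20 mM phosphate pH 7.0 + 0.01% (detergent screen) or 0.0001% Triton X-100; 5.3 nM AmpC reagent; cpd preinc 15 min RT; nitrocefin (800 uM stock) to start; A480 q20 s × 4 min; Activity was normalised to no-enzyme and no-compound control wells.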
Active calls of the source: *; ? = inconclusive; . = not tested or not shown; [ ] = another dose, or the depositor's remark. Unless noted, the call rests on the fitted dose curve; in most records, active means well fitted curve in the direction sought with a large enough effect; inconclusive means small, poorly fitted or top-dose-only effect, or another doubt; inactive means no such curve, though single readings can be large; an effect the other way counts as inactive or inconclusive.

SMILES	Cycloheximide cs	AmpC detergent	NS1 function inh	Shiga inhibitor	AmpC no deterg
S=C(NCCc1ccccc1)N/N=C/c1ccccc1Cl	10.8*	-15.3%	-22.7%	-10.3	-42.2%
Cc1cccc(NC(=O)CSc2nc3c(oc4ccccc43)c(=O)n2-c2ccccc2)c1C	.	3.8%	.	.	.
C/C(=N\NC(=O)c1ccc2ccccc2c1)c1cccs1	44.6*	1.4%	-1.3%	94.4*	-38.3%
Cc1cccc(C(=O)OCN2C(=O)c3ccccc3C2=O)c1[N+](=O)[O-]	1.1	2.7%	0.1%	-35.3	-31.0%
Cc1ccc(CN2CCC(CNC(=O)c3ccc(NC(=O)C4=CSCCO4)cc3)CC2)cc1	9.9	-4.8%	1.4%	22.4	26.6%
COc1ccc2c(c1)C(=NN)c1cc(OC)ccc1-2	45.4*	-0.8%	4.4%	84.9	-0.7%
Cc1cccc(NC(=O)COC(=O)c2cccs2)c1C	4.7	-5.3%	16.8%	-8.0	-2.8%
O=[N+]([O-])c1cccnc1Oc1ccc(OCc2ccccc2)cc1	62.8*	-5.4%	3.3%	61.1*	-22.3%
Cc1cc(C)cc(OCC(=O)Nc2ccc3c(c2)C(=O)c2ccccc2C3=O)c1	19.8*	3.6%	-2.4%	45.7*	-4.3%
COc1cccc(CNC(=O)Cn2ncn3cccc3c2=O)c1OC	11.0*	-14.8%	3.2%	26.3*	-19.1%
COc1ccc(OCCOCCOc2ccc(C)cc2[N+](=O)[O-])cc1	-1.6	?	-1.2%	23.4	-23.0%
Cc1ccccc1-c1noc(N)c1C#N	3.3	-11.8%	-12.3%	-1.7	-18.2%
CCC(=O)Nc1ccc(/C(C)=N/NC(=O)c2c(Br)c(C)nn2C)cc1	-1.6	-11.5%	3.7%	14.6	4.6%
CCOc1cccc2cc(C(=O)N3CCc4ccccc4C3)c(=O)oc12	0.8	?	-9.6%[9.22 µM]	-4.2	-14.9%
Cc1ccccc1Nc1c(-c2ccc(N3CCOCC3)cc2)nc2ccc(Cl)cn12	.	11.4%	.	.	.
Cc1csc(NC(=O)CSc2nnc(-c3cc(C)on3)o2)n1	15.1*	5.0%	?	39.9	-11.0%
N#CCC(=O)Nc1ccc(C(=O)OCC(=O)c2ccc3c(c2)NC(=O)CO3)cc1	.	-8.5%	.	.	-13.3%
Nc1c2c(nc3sc4c(c13)CCCC4)CCCC2	26.0*	2.4%	-68.0%	107.1*	-43.6%
COc1ccccc1N(Cc1ccccc1)S(=O)(=O)c1cccc(C(=O)Nc2ccc(C(C)=O)cc2)c1	45.9*	-1.2%	11.1%	44.3*	-42.5%
Cc1ccc(OCC(=O)O/N=C(\N)c2ccncc2)c(C)c1	32.8*	-20.1%	-31.3%	113.6*	0.8%
CSc1nc2sc3c(c2c(=O)[nH]1)CC(C)(C)OC3	6.9	-10.7%	10.0%	.	-18.1%
COc1ccc(C(=O)c2coc3ccc(O)cc23)cc1	46.4*	-0.3%	-8.0%	42.7*	-23.6%
CCOC(=O)c1cccc(NS(=O)(=O)c2ccc3[nH]c4c(c3c2)CCCC4)c1	.	-3.3%	.	.	.
O=C(Nc1nnc(S(=O)(=O)N2CCOCC2)s1)c1cccc(F)c1	20.5*	-10.8%	5.5%	30.9*	-8.3%
CN(c1cccc(NC(=O)CN(c2ccc(C34CC5CC(CC(C5)C3)C4)cc2)S(C)(=O)=O)c1)S(C)(=O)=O	-0.6	1.2%	?	1.8	26.1%
SMILES	Cycloheximide cs	AmpC detergent	NS1 function inh	Shiga inhibitor	AmpC no deterg
COc1ccc(C(=O)n2nc(-c3ccc(Cl)cc3)nc2NCc2ccco2)cc1	.	-0.2%	.	.	.
Cc1cc(Br)c(OCC(=O)NN)c2c1CCC2	-0.3	-1.1%	9.9%	7.8	49.7%
N=C1/C(=C\c2ccc(-c3cccc(C(=O)O)c3)o2)C(=O)N=C2SC=C(c3ccccc3)N12	26.4*	56.2µM*	8.8%	56.4*	-38.5%
COC(=O)CNC(=O)C(=O)OC	-4.9	.	.	15.5	.
COC(=O)C(C)n1cnc2c(nnn2-c2ccc(C)cc2)c1=O (stereo not given)	13.4*	?	-1.1%	19.1*	-6.1%
Cc1ccc(S(=O)(=O)N2CCOCC2)cc1C(=O)NCCN1C(=O)S/C(=C\c2ccccc2Cl)C1=O	-2.7	-15.0%	?	16.5	169.2%
CS(=O)(=O)c1nc(S(=O)(=O)c2ccc(Cl)cc2)c(NCCCN2CCOCC2)s1	-2.2	-8.6%	3.5%	-6.5	14.9%
C/C(=N\NC(=S)Nc1ccc(F)cc1)c1ccc2c(c1)OCCO2	28.0*	-6.0%	17.6%	65.6*	20µM*
CC(=O)Nc1ccc(NC(=O)C/C(C)=N/NC(=O)C(=O)N2CCCC2)cc1	17.0	-3.1%	0.5%	4.8	-11.0%
COc1cc(OC)c(NC(=O)c2sc3ncn(CC(=O)N4CCOCC4)c(=O)c3c2C)cc1Cl	-10.0	-4.4%	9.2%	-2.0	-0.5%
